pPAFAH FP inh: pPAFAH (human) enzyme inhibition | 1.5% of 330,000 active | inhibition, % at 3.39 µM | recombinant pPAFAH, FP-rhodamine probe fluorescence polarization;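 active = inhibition above the mean inhibition across the screen plus 3 SD, cut at about 25% in these data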;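 also: inhibitors block binding of the rhodamine activity-based probe so polarization drops; 0% = enzyme with DMSO and 100% = wells lacking pPAFAH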
LYPLA2 inh: blocks human lysophospholipase 2, a PME1 counter-screen; O95372; recombinant LYPLA2, FP-Rh probe fluorescence polarization; inhibition, % at 5.9 µM; 0.38% of 320,000 active; AID 2177;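 active = inhibition above the screen-wide mean plus 3 SD, limit set per campaign, cut at about 26% in these data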;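 also: 0% = LYPLA2 with DMSO and 100% = wells lacking LYPLA2 enzyme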
Target sequence (O95372 whole entry, looked up): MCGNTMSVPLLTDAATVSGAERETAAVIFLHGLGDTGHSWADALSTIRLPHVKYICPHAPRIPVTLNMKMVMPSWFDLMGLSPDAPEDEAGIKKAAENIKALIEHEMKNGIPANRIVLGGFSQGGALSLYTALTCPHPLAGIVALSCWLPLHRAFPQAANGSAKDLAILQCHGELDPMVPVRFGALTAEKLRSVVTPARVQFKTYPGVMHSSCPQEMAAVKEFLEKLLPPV
LYPLA1 counter: LYPLA1 (human) inhibition in PME1 counter-screen; inhibition, % at 5.9 µM; 0.16% of 320,000 active; recombinant LYPLA1, FP-Rh probe fluorescence polarization; AID 2174; O75608;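 active = inhibition above the mean of all tested compounds plus 3 SD, set per campaign, cut at about 14% in these data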;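 also: inhibitors block serine hydrolase probe labeling of LYPLA1 so polarization falls; 0% = enzyme with DMSO and 100% = wells lacking LYPLA1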
PAFAH1B3 inh: inhibitors of human PAFAH1B3; 0.28% of 340,000 active; recombinant PAFAH1B3, FP-rhodamine probe, fluorescence polarization; Q15102; AID 492972; inhibition, % at 3.39 µM;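 active = inhibition above the screen-wide average of all tested compounds plus 3 SD, cut at about 25% in these data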;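 also: 0% = enzyme with DMSO only and 100% = wells lacking PAFAH1B3 protein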
PAFAH2 inh: inhibitors of human PAFAH2; Q99487; recombinant PAFAH2, FP-rhodamine activity probe, fluorescence polarization; inhibition, % at 3.39 µM; 0.99% of 340,000 active;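 active = inhibition above the mean over all tested compounds plus 3 SD, cut at about 30% in these data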;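 also: inhibitors block probe labeling of enzyme so polarization drops; 0% = enzyme with DMSO and 100% = wells lacking PAFAH2 protein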
PAFAH1B2 FP inh: blocks human PAF acetylhydrolase 1b catalytic subunit 2 | P68402 | recombinant PAFAH1B2, FP-rhodamine activity probe, fluorescence polarization | inhibition, % at 3.39 µM | 1.2% of 340,000 active | AID 492953;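 active = inhibition above the mean of all tested compounds plus 3 SD, cut at about 24% in these data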;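 also: 0% = enzyme with DMSO and 100% = wells lacking PAFAH1B2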
Target sequence (P68402 whole entry, looked up): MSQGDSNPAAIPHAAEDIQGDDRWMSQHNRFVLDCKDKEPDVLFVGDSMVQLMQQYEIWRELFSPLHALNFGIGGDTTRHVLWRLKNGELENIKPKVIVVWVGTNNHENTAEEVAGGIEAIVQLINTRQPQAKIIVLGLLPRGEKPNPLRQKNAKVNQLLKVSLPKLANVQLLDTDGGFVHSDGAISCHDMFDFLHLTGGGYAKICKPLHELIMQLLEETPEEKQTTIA
Starred values were filed as active, the others as inactive; x = no result given. Shown are actives, neighbours in structure and some others; about 2.9% of the full set was active somewhere.

SMILES | pPAFAH FP inh | LYPLA2 inh | LYPLA1 counter | PAFAH1B3 inh | PAFAH2 inh | PAFAH1B2 FP inh
Cc1cccc(C(C)C)c1NC(=O)c1ccc(OCC2CCCO2)cc1 (stereo unspecified) | 0 | x | x | 0 | 2 | 5
O=C(O)C/C(=C\c1ccc(N2CCOCC2)c([N+](=O)[O-])c1)c1nc2ccccc2s1 | 26* | 3 | 4 | -7 | 12 | 4
Cc1c(C(=O)O)cccc1-c1ccc(/C=N/Nc2ccc(Br)cc2)o1 | 26* | 14 | 7 | 6 | 20 | 3
O=c1[nH]c(CN2CCN(c3ccc([N+](=O)[O-])cc3)CC2)nc2ccsc12 | 10 | 9 | 2 | -3 | -5 | 32*
Cc1ccc(S(=O)(=O)NCCC(=O)NCCCSc2ccccc2)cc1 | 4 | -1 | -3 | -2 | -2 | 1
Oc1cccc(O)c1O | 96* | 4 | 1 | x | x | x
COC(=O)c1sc(-c2ccc(Cl)cc2)cc1NC(=O)/C=C/C(=O)O | 3 | 1 | -2 | 5 | -2 | 27*
O=C(CCC(=O)NNC(=O)COc1ccc(Br)cc1Br)NCc1ccccc1 | 27* | -6 | -2 | x | x | x
Cc1cc(NCCCn2ccnc2)n2nc(C)c(-c3ccccc3)c2n1 | -3 | -5 | -1 | 7 | -1 | 7
CC(NC(=O)COC(=O)c1cc(NS(=O)(=O)c2ccc(Cl)c([N+](=O)[O-])c2)ccc1O)C1CC2CCC1C2 (stereo unspecified) | 28* | -3 | -4 | 4 | 25 | 22
CC1CCN(S(=O)(=O)c2ccc3c(c2)CCN3C(=O)CCC(=O)O)CC1 | 2 | 1 | -3 | 11 | 1 | 26*
CCN(CC)c1ccc(N=C2C(=O)Nc3ccccc32)cc1 | 29* | 0 | -1 | 4 | 5 | 0
Cc1ccc(NC(=O)COC(=O)Cn2c(C)csc2=O)cc1S(=O)(=O)N1CCOCC1 | x | x | x | 3 | 0 | 0
Cc1ccc(NS(=O)(=O)c2cc([N+](=O)[O-])ccc2NNC(=S)Nc2cccc(Cl)c2)c(C)c1 | 22 | 7 | -14 | -12 | 10 | 41*
Cc1nn(C(=O)c2cccnc2)c(C)c1Sc1ccc(Br)cc1 | 0 | -5 | -2 | 6 | 0 | 28*
O=C(CNC(=O)c1ccc(Cl)cc1Cl)OCc1nnc(-c2ccccc2Br)o1 | 6 | x | x | 6 | 5 | 0
COc1ccc(NC(=O)O/N=C/c2ccc(Br)cc2)cc1 | 11 | 6 | 1 | 7 | 10 | 46*
Cc1ccc(CNC(=O)CCn2cc(-c3ccc(F)cc3)nc2-c2ccncc2)cc1 | 3 | -1 | -1 | 1 | 1 | 29*
CCOC(=O)c1c(C)[nH]c(O)c1C=Nc1ccc(C(F)(F)F)cc1 | 8 | 10 | 1 | 31* | 13 | 18
Cc1cc(C)cc(NC(=O)C(=O)NCC2CCCN2S(=O)(=O)c2cccs2)c1 (stereo unspecified) | 1 | 1 | 4 | -6 | 0 | -3
O=C(CCNS(=O)(=O)c1ccc(Br)cc1)NCCCSc1ccccc1 | 7 | 3 | 2 | 1 | 6 | 26*
O=C(COc1ccc(S(=O)(=O)NC2CCCCC2)cc1)NC1CCCCC1 | 9 | -1 | 0 | 7 | -6 | 1
O=C(/C=C/c1ccccc1)CC(O)(c1ccccc1)C(F)(F)F (stereo unspecified) | 2 | -1 | -2 | -2 | 9 | 55*
COc1ccc(CC(=O)Nc2cccc(-c3nnc(-c4cccc(C)c4)o3)c2)cc1OC | -17 | -52 | -36 | 8 | -6 | -1
CC1=CC(=O)C=C/C1=C(/c1ccc(O)cc1C)c1ccccc1S(=O)(=O)O | 17 | 9 | 0 | 2 | -1 | 26*
SMILES | pPAFAH FP inh | LYPLA2 inh | LYPLA1 counter | PAFAH1B3 inh | PAFAH2 inh | PAFAH1B2 FP inh
CCCCc1ccc(NC(=O)COc2ccc(C(=O)Nc3ccccc3OCC)cc2)cc1 | 5 | 4 | -2 | 1 | -2 | -5
Cc1ccc(C(=O)OCC(=O)c2c[nH]c3ccccc23)cc1S(=O)(=O)N1CCOCC1 | x | x | x | 2 | 7 | 0
C=CCN(CC=C)C(=O)c1cc(Cl)ccc1[N+](=O)[O-] | 0 | -1 | -2 | 12 | -1 | 4
Cc1ccc(C(=O)NNC(=O)c2ccc3ccccc3c2O)cc1 | 16 | 5 | 3 | 6 | 0 | 1
CN(Cc1ccccc1)C(=O)COC(=O)/C=C/c1ccco1 | 8 | -1 | 2 | 8 | 12 | -3
O=C(CCSc1ccc(Cl)cc1)NN=C1CCCCCC1 | 3 | -7 | 1 | 3 | 1 | 25*
Cc1nn(Cc2ccccc2Cl)c(C)c1NC(=O)CCCn1nc([N+](=O)[O-])c(Cl)c1C | 2 | 6 | 3 | -6 | -5 | 2
